Among the data in ChEMBL document CHEMBL1961873, “Compounds: GSK PKIS; Assays: Nanosyn kinase panel” (2012) are inhibition values, retold here.

Protein-tyrosine kinase 6 (Homo sapiens), sequence (Q13882 whole entry, looked up): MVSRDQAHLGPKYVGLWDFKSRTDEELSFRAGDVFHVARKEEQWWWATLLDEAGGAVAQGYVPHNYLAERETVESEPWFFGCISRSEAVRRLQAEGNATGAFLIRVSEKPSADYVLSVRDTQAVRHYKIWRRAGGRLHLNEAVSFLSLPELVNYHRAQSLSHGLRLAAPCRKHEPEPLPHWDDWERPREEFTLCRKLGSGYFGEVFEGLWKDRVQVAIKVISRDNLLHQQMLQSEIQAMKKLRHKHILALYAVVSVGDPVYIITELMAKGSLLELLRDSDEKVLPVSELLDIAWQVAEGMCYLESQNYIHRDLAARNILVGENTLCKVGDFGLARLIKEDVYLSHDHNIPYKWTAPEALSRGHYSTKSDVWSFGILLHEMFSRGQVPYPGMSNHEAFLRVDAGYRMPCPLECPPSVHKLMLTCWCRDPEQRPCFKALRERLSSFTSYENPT

This assay concerns the target Protein-tyrosine kinase 6 (Homo sapiens) (UniProt Q13882). As to conditions: at 0.1 µM.
By inhibition is commonly meant the change of the read-out against control, counted positive when it falls. Consider `CNC(=O)c1cccc(C#Cc2cncnc2Nc2ccc(OCc3cccc(F)c3)c(Cl)c2)c1`, for which the inhibition was -0.91%.

For the compound `Fc1ccc(-c2cc(-c3c[nH]nc3-c3ccccn3)ccn2)cc1`, the inhibition was 5.01%. With `CN1CCC(n2cnc(-c3ccc(F)cc3)c2-c2ccnc(Nc3ccccc3)n2)CC1`, the inhibition stood at 2.56%.

On to `CCn1c(-c2nonc2N)nc2c(C#CC(C)(C)O)ncc(OC3CCNCC3)c21`, for which the inhibition was 1.28%. Turning to `COc1cccc(-c2c[nH]c3c(N/N=C/c4ccncc4)ncnc23)c1`, the inhibition was found to be 2.51%. For `Cc1ccc2c(-c3ccnc(Nc4ccccc4)n3)c(-c3ccc(F)cc3)nn2n1`, the inhibition was determined as 15.2%. The figure for `COC(=O)Nc1nc2ccc(Oc3ccc(NC(=O)Nc4cccc(Cl)c4)cc3)cc2[nH]1` is 0.55%; for `COc1ccc(-c2cc(-c3c[nH]nc3-c3ccccn3)ccn2)cc1` it is 6.49%.

For the compound `COc1cc(/C=N/Nc2ncnc3[nH]ncc23)ccc1O`, the inhibition stood at 5.52%. On to `[O-][S+]1CCN(Cc2ccc(-c3ccc4ncnc(Nc5ccc(OCc6cccc(F)c6)c(Cl)c5)c4c3)o2)CC1`, for which the inhibition turned out to be 4.81%. The figure for `CCNC(=O)O[C@H]1CN[C@H](C#Cc2cc3ncnc(Nc4ccc(OCc5cccc(F)c5)c(Cl)c4)c3s2)C1` is 3.17%; for `CC1=C(C(=O)Nc2cc(Cl)c3[nH]ncc3c2)C(c2ccc(C(F)(F)F)cc2)CC(=O)N1` (centres undefined) it is 5.88%; for `c1ccc(-c2nc3n(c2-c2ccc4c(c2)OCO4)CCC3)nc1` it is 0.9%. Under `CCOc1ccc2c(-c3ccnc(Nc4cccc(C(F)(F)F)c4)n3)cnn2n1` stands -0.32%; under `CCN1CCC(CC(=O)Nc2n[nH]c3nnc(-c4cccc(F)c4F)cc23)CC1`, 2.53%; under `COc1ccc2[nH]c3c4[nH]c5ccc(OC)cc5c4c4c(c3c2c1)C(=O)NC4=O`, 6.37%.

As to `COc1ccc(-c2oc3ncnc(N)c3c2-c2ccc(NC(=O)Nc3cc(C(F)(F)F)ccc3F)cc2)cc1`, the inhibition is 3.11%. Take `Fc1cccc(COc2ccc(Nc3ncnc4sc(-c5ccco5)cc34)cc2Cl)c1`: the inhibition is 3.39%. Take `COc1cc(N2CCN(C(C)C)CC2)ccc1Nc1nc(Nc2ccc(F)cc2C(N)=O)c2cc[nH]c2n1`: the inhibition amounted to 4.84%. Turning to `CN(C)CCOc1ccc(-c2nc(-c3ccncc3)c(-c3ccc4c(c3)CC/C4=N\O)[nH]2)cc1`, the inhibition turned out to be 4.89%. In the case of `NC(=O)c1sc(-n2cnc3ccc(C(F)(F)F)cc32)cc1OCc1ccccc1Br`, the inhibition is 3.76%. For `Nc1nc(-c2cccc(Cl)c2)c(-c2ccc3ncccc3n2)s1`, the inhibition was determined as 5.86%. Consider `CCCN1CCC(c2ccc(Nc3nc(Nc4cc(F)ccc4C(N)=O)c4cc[nH]c4n3)c(OC)c2)CC1`, for which the inhibition came out at 13.5%. In the case of `CCn1cc(-c2ccnc3[nH]ccc23)c(-c2cccc(NC(=O)Nc3ccc(OCc4ccccc4)cc3)c2)n1`, the inhibition was found to be 3.04%. For `NS(=O)(=O)c1ccc(Nc2ncc(-c3ccccc3)o2)cc1`, the inhibition was 4.11%. For the compound `CCCN(CCS(C)(=O)=O)Cc1ccc(-c2ccc3ncnc(Nc4ccc(OCc5cccc(F)c5)c(Cl)c4)c3c2)o1`, the inhibition stood at 4.08%. Under `CCN(CC)S(=O)(=O)c1ccc(OC)c(Nc2ncc(-c3ccccc3)o2)c1` stands -0.82%; under `CS(=O)(=O)CCNCc1coc(-c2ccc3ncnc(Nc4ccc(OCc5ccccc5)cc4)c3c2)c1`, -1.1%; under `N#Cc1c(NC(=O)CN2CCOCC2)sc2c1CCCC2`, 0.26%. Turning to `COc1cccc(-n2ncc3c(N/N=C/c4ccc(F)cc4)ncnc32)c1`, the inhibition worked out at 4.36%.

For the compound `O=C(O[C@H]1CN[C@H](C#Cc2cc3ncnc(Nc4ccc(Cc5ccccc5)cc4)c3s2)C1)N1CCOCC1`, the inhibition is -0.08%. The figure for `COc1cc2c(cc1Nc1nc(Nc3ccsc3C(N)=O)c3cc[nH]c3n1)N(C(=O)CN(C)C)CCC2(C)C` is 5.95%; for `CCc1nn2ncccc2c1-c1ccnc(NC2CC2)n1` it is -0.52%; for `Cc1ccc(O)cc1Nc1ccnc2cc(-c3ccccn3)ccc12` it is 52.5%.
